Measurements from PubChem BioAssay (NCATS).
Values joined by “and” are separate entries in the source; they are usually repeats but may differ in a detail not shown here. Equal values may be shown once. Values without a mark were called inactive. Inconclusive results are not listed. Active and inactive are the calls of the source. The call rests on the fitted dose curve; in most records, active means well fitted curve in the direction sought with a large enough effect; inconclusive means small, poorly fitted or top-dose-only effect, or another doubt; inactive means no such curve, though single readings can be large; an effect the other way counts as inactive or inconclusive.

Legend:
[1] = target: Cytochrome P450 2C9 (Homo sapiens) (UniProt P11712); assay: qHTS Assay for Inhibitors and Substrates of Cytochrome P450 2C9 (AID 883); further: nearly all actives have a fitted effect of over 60% in size; further: potency means the concentration at half of the fitted maximal effect; on activity change, negative = inhibition: on the % scale 0 is the no-effect control and ±100 the full control effect
In short: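 A luminogenic readout tracked human CYP2C9 (10nM) converting deoxyluciferin (100uM, at KM) in 25mM KPO4 during 60 min at 37C with regenerated NADPH. Values normalized to 57uM sulphaphenazole as complete inhibition.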

[2] = target: Cytochrome P450 3A4 (Homo sapiens) (UniProt P08684); assay: qHTS Assay for Inhibitors and Substrates of Cytochrome P450 3A4 (AID 884); further: nearly all actives have a fitted effect of over 50% in size; further: potency means the concentration at half of the fitted maximal effect; on activity change, negative = inhibition: series mostly up to about 57 µM; on the % scale 0 is the no-effect control and ±100 the full control effect
In short: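 20 nM human CYP3A4 with 25 uM Luciferin-PPXE (at KM) in 200 mM KPO4, preincubated 10 min with compound; NADPH regeneration started a 60 min RT reaction. Luciferin detected by luminescence, normalized to 57 uM ketoconazole as full inhibition.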

[3] = target: Cytochrome P450 3A4 (Homo sapiens) (UniProt P08684); assay: qHTS Assay for Activators of Cytochrome P450 3A4 (AID 885); further: nearly all actives have a fitted effect of over 65% in size
In short: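 20nM CYP3A4 + 25uM Luciferin-PPXE (=KM), 200mM KPO4; cpd 10 min RT; NADPH regen, 60 min RT; stop w/ detection buffer, 20 min; luminescence. Normalized to 57 uM ketoconazole.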

[4] = target: Cytochrome P450 2D6 (Homo sapiens) (UniProt P10635); assay: qHTS Assay for Inhibitors and Substrates of Cytochrome P450 2D6 (AID 891); further: nearly all actives have a fitted effect of over 60% in size; further: potency means the concentration at half of the fitted maximal effect;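 on activity change, negative = inhibition: luciferin methyl ether substrate demethylated by CYP2D6 with NADPH regeneration; on the % scale 0 is the no-effect control and ±100 the full control effect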
In short: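 Human CYP2D6 (5 nM) with 30 uM Luciferin-ME EGE (at Km) in 100 mM KPO4, compound preincubated 10 min, then NADPH regeneration system for 60 min at room temperature. Luciferin read by luminescence; normalized to 1.43 uM quinidine.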

[5] = target: Cytochrome P450 2C19 (Homo sapiens) (UniProt P33261); assay: qHTS Assay for Inhibitors and Substrates of Cytochrome P450 2C19 (AID 899); further: nearly all actives have a fitted effect of over 60% in size; further: potency means the concentration at half of the fitted maximal effect
In short: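 NADPH-dependent conversion of Luciferin-H EGE (10uM, at KM) by 5nM enzyme in 50mM KPO4, 60 min at 37C following 10 min compound preincubation. Stopped with luciferin detection buffer; luminescence read after 20 min.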

Sequence of Cytochrome P450 2C9 (Homo sapiens) (P11712 whole entry, looked up): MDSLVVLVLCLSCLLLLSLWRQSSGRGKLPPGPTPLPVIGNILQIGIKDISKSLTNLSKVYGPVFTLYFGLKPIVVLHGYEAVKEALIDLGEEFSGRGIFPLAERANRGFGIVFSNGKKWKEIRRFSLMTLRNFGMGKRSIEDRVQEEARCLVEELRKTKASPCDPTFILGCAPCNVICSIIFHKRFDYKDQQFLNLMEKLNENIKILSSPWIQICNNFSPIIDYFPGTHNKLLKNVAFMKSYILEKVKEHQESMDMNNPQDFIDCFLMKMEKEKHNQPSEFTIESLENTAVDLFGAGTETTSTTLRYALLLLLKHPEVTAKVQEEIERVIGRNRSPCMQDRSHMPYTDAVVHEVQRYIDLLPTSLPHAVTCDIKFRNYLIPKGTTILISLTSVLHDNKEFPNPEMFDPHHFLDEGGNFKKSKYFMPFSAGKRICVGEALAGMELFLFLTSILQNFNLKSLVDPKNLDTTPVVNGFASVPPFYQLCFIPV
Sequence of Cytochrome P450 3A4 (Homo sapiens) (P08684 whole entry, looked up): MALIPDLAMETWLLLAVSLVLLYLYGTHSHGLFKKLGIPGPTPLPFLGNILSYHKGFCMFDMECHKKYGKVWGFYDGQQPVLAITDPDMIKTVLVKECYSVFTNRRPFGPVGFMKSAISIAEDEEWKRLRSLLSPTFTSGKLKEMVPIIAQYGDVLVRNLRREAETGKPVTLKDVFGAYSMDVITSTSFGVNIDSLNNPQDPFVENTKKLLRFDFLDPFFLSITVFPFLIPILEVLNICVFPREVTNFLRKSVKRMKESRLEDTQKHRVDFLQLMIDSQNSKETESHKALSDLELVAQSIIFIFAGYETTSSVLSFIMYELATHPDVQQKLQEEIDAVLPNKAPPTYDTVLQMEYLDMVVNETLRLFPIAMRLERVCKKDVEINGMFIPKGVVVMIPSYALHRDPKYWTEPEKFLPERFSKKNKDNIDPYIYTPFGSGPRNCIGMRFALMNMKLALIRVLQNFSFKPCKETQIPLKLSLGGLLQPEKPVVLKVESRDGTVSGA
Sequence of Cytochrome P450 2C19 (Homo sapiens) (P33261 whole entry, looked up): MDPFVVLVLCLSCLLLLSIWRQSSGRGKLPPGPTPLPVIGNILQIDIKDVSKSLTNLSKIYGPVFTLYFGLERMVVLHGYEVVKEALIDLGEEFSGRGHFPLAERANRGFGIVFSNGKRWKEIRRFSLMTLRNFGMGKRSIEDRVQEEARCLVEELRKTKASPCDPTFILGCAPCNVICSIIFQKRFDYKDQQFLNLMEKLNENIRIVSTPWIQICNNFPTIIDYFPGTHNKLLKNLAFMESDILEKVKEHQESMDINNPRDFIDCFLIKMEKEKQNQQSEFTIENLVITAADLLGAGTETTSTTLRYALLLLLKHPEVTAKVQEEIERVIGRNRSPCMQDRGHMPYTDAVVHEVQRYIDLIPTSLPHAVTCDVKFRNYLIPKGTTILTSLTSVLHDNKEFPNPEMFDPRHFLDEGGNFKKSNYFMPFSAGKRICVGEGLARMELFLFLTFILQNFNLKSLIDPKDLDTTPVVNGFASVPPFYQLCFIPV
Sequence of Cytochrome P450 2D6 (Homo sapiens) (P10635 whole entry, looked up): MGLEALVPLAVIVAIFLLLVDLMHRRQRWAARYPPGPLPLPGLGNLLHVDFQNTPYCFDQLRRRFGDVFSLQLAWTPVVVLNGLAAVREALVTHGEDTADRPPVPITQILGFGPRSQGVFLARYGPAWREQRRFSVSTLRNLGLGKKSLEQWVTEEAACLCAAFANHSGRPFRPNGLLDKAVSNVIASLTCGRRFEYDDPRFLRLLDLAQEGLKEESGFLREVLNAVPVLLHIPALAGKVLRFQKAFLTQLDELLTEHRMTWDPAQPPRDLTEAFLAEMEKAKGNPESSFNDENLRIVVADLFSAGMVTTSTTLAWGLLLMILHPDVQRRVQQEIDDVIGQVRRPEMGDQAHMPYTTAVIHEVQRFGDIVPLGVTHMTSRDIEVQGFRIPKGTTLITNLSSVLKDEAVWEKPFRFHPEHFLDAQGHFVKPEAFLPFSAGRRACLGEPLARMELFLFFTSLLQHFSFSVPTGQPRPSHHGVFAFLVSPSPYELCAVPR

| SMILES | Potency [1] | Potency [2] | activity change, positive = activation [3] | Potency [4] | Potency [5] | activity change, negative = inhibition [2] |
| --- | --- | --- | --- | --- | --- | --- |
| CCOC(=O)OCC1OC(CCc2ccccc2)CCC1Oc1ccc(OC)cc1 (centres undefined) | inactive | 3.98 µM (active) | -68.7% [at 11.4 µM] | inactive |  |  |
| CC(=O)OCC1OC(C#Cc2ccccc2)C=CC1OC(C)=O (centres undefined) | inactive | 3.98 µM (active) | -91.5% [at 11.4 µM] and -31.7% [at 11.4 µM] | inactive | inactive |  |
| COC(=O)[C@H](CCSC)NC(=O)C/C=C\[C@@H](C)CO | inactive |  |  |  |  |  |
| COc1ccc(OC2C=CC(C#Cc3ccc(Br)cc3)OC2CO)c(C(C)(C)C)c1 (centres undefined) | 3.16 µM (active) | 3.98 µM (active) | -84.8% [at 11.4 µM] | inactive |  |  |
| Cc1cc2c(nc1C)CCCN2C[C@H](O)CN1CCCc2nc(-c3ccc(Br)cc3)ccc21 | 2.51 µM (active) | 3.98 µM (active) | -65% [at 11.4 µM] and -47.8% [at 11.4 µM] | 3.16 µM (active) |  |  |
| COC(=O)C(C(C)=O)C(NC(=O)NCc1ccccc1)c1ccccc1 (centres undefined) | inactive | 3.98 µM (active) | -69.4% [at 11.4 µM] | inactive |  |  |
| CC(=O)OC[C@@H]1O[C@@H](O/N=C2/C[C@@H](O)[C@@H](O)[C@@H]3[C@@H]4C(=O)N(C5CCCCC5)C(=O)[C@H]4CC[C@@H]23)[C@H](OC(C)=O)[C@H](OC(C)=O)[C@@H]1OC(C)=O | inactive |  |  |  |  |  |
| COc1ccc(OC[C@@H](CO)OC)cc1 | inactive |  |  |  |  |  |
| CC(=O)OC[C@@H]1O[C@@H](O/N=C2/C[C@@H](O)[C@@H](O)[C@@H]3[C@@H]4C(=O)N(C(C)(C)C)C(=O)[C@H]4CC[C@@H]23)[C@H](OC(C)=O)[C@H](OC(C)=O)[C@@H]1OC(C)=O | inactive |  |  |  |  |  |
| CC#CCOCC/C=C1/c2ccccc2C(OC)C1C (centres undefined) | inactive | 3.98 µM (active) | -90.8% [at 11.4 µM] | inactive | 1 µM (active) |  |
| COC(=O)C1=C(C)N(Cc2ccccc2)[C@]23O[C@](C(=O)OC)(C(=O)N2C1c1ccccc1)C(C(=O)OC)C3C(=O)OC (some centres undefined) | inactive |  | -46.5% [at 11.4 µM] | inactive | inactive | -20.8% [at 11.4 µM] |
| CC(=O)c1ccc(OC2C=CC(C#Cc3ccc(Br)cc3)OC2CO)cc1 (centres undefined) | inactive | 3.16 µM (active) | -77.6% [at 11.4 µM] | inactive |  |  |
